# Compounds with a hit are over-represented: about 18% of the library has one in this group of screens.
# TDP1 cell CPT: DT40-hTDP1 cell growth loss with CPT | 12% of 420,000 active | AID 686979 | chicken DT40 Tdp1-/-;hTDP1 cells + 20 nM CPT, ATP luminescence, 48 h | Potency, µM (series often up to 46.2 µM), inactives show top-dose activity change, negative = growth inhibition, most hits filed as inhibitors; also: potency is read from the fitted curve at half-maximal effect; nearly all actives have a fitted effect of over 55% in size
#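 Cell growth measured by CellTiter-Glo luminescence after a minimum 48 h, 37 C compound exposure with 20 nM CPT in Tdp1-knockout DT40 cells stably expressing hTDP1, seeded 400/well; qHTS titration format.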
# RORg inh: ROR gamma (mouse) transcription inhibition. P51450. Drosophila S2 Gal4-RORgamma UAS-luciferase reporter, 20 h. Potency, µM (series often up to 53.6 µM), for inactives: at the top dose activity change, negative = inhibition, most hits filed as inhibitors. 5.4% of 310,000 active; also: potency is read from the fitted curve at half-maximal effect; nearly all actives have a fitted effect of over 60% in size
# Target sequence (P51450 whole entry, looked up, the tested form may be a part): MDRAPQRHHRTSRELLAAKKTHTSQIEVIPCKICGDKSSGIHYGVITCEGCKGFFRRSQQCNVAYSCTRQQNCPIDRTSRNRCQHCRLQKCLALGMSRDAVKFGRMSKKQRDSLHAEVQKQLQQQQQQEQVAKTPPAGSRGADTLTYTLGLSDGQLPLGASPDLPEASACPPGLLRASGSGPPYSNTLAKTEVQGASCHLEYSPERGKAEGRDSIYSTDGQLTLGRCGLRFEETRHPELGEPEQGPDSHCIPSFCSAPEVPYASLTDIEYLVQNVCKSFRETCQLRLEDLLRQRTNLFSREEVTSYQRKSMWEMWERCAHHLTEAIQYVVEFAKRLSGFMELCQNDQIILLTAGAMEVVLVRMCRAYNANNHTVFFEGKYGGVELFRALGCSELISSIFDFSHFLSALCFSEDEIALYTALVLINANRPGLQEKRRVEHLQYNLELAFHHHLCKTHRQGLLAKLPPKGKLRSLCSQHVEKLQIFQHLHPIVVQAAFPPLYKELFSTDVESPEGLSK
#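 Stably transfected Drosophila Schneider cells are the test system, with ROR gamma fused to Gal4 and luciferase under UAS control; luminescence is read after 20 hr of 700 uM copper sulfate induction at ambient temperature.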
# LDHA inh: blocks human lactate dehydrogenase A; P00338; purified LDHA, NADH/diaphorase-resazurin fluorescence; hits give low values; activity change, % (values are at about 110 or 230 µM); 0.15% of 480,000 active; in the data active = activity change below about -30%; inconclusive = mostly about -25% to -30%;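 also: plate controls were DMSO wells for no effect and wells without enzyme for full effect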
#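 Human LDH5 at 2 nM final in Tris HCl pH 7.4 with 0.06 mM NADH and 0.2 mM pyruvate, reacted 5 minutes at room temperature. Remaining NADH coupled via diaphorase/resazurin; resorufin fluorescence read at 0 and 20 minutes, normalized to enzyme-free and DMSO wells.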
# Gal4-VP16 FLuc: counter-screen for ROR gamma inhibitors: Gal4-VP16 reporter; Drosophila S2 Gal4-VP16 UAS-luciferase, luminescence, 20 h; Potency, µM (top dose mostly 53.6 µM), for the others: at the top dose activity, negative = inhibition, hits mostly inhibitors; 3.5% of 310,000 active;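 also: Gal4-VP16 expression switched on by copper sulfate through the metallothionein promoter; potency is read from the fitted curve at half-maximal effect; nearly all actives have a fitted effect of over 50% in size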
# DT40 TDP1 no CPT: qHTS for Inhibitors of human tyrosyl-DNA phosphodiesterase 1 (TDP1): qHTS in cells in absence of CPT; Potency, µM (highest dose often 46.2 µM), without a hit: top-dose activity change, negative = growth inhibition, most hits filed as inhibitors; 15% of 420,000 active; DT40 Tdp1-/- hTDP1 cells, no CPT, ATP luminescence, 48 h; also: potency is read from the fitted curve at half-maximal effect; nearly all actives have a fitted effect of over 55% in size
#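 A cellular qHTS used chicken DT40 cells lacking endogenous Tdp1 but carrying stably transfected human TDP1. Compounds were applied without camptothecin, and cell growth kinetics were judged by ATP-dependent luminescence after ≥48 hr.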
# IL-1B inflam inh: inflammasome signaling inhibition, IL-1 beta readout; THP-1 LPS/ATP IL-1B secretion, AlphaLISA, 16 h; hits give low values; activity change, % at 57.5 µM; 4.7% of 360,000 active; in the data active = activity change below about -50%; inconclusive = mostly about -30% to -49%
#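 Secreted IL-1B measured by AlphaLISA bead assay after 16 h compound exposure of THP-1 cells; compounds (final up to 57.5 uM) added 1 h before LPS (250 ng/mL) and ATP (1.25 mM) stimulation; lower signal means less secretion.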
# * hit, by the source's call; ? = inconclusive; / = not tested or not shown. Unless noted, calls follow the shape of the dose curve; as a rule, active = well fitted curve in the direction sought with a large enough effect; inconclusive = small, poorly fitted or top-dose-only effect, or another doubt; inactive = no such curve, though single readings can be large; an effect the other way counts as inactive or inconclusive. Unless noted, % is scaled to controls: 0 for no effect and ±100 for the full control effect.
SMILES,TDP1 cell CPT,RORg inh,LDHA inh,Gal4-VP16 FLuc,DT40 TDP1 no CPT,IL-1B inflam inh
S=c1ccss1,-13%,13µM*,/,?,?,/
O=S(=O)(NC1CCCC1)c1ccc(S(=O)(=O)N2CCc3ccccc32)cc1,16µM*,?,-1,-2%,16µM*,1
O=C(Cc1cccs1)N/N=C/C=C/c1ccccc1[N+](=O)[O-],2%,2%,-1,-13%,-4%,/
CCN(CC)CCSc1nnc2c3cc(F)ccc3n(Cc3ccccc3)c2n1,?,-18%,-2,-7%,?,-64*
O=C(/C=C/c1ccccc1[N+](=O)[O-])N1CCc2ccccc2C1,?,?,2,23%,16µM*,-53*
CC(=O)N1CCCc2cc(S(=O)(=O)N3CCCC(C(=O)N4CCN(c5cc(C)ccc5C)CC4)C3)ccc21 (stereo unspecified),6.5µM*,8%,0,?,6.5µM*,-78*
CCNc1nc(NCC)n2c(SCC(=O)c3ccc(C(C)C)cc3)nnc2n1,23µM*,4%,-5,-3%,26µM*,12
CC(=O)N1CCc2cc(CNS(=O)(=O)c3ccccc3C(F)(F)F)ccc21,-2%,/,-8,/,0%,/
COc1ccccc1CNC(=O)c1cccc(C)c1,/,/,-1,/,/,/
Cc1cc(C)c(S(=O)(=O)Nc2cccc(C(F)(F)F)c2)c(C)c1,?,?,2,?,?,/
COc1ccc(N(C(=O)c2snc(C(N)=O)c2N)C(C(=O)NCc2ccccc2)c2ccc(O)cc2)cc1 (stereo unspecified),?,16%,-9,23%,23µM*,-21
CCCCNC(=O)Cn1c(=O)c2c(ncn2CC(C)C)n(CC(C)C)c1=O,/,/,5,/,/,/
Cc1cc2oc(C(=O)Nc3cccnc3)c(C)c2cc1C,-17%,22%,-6,11%,-15%,-12
CCOC(=O)N1CCN(C(=O)COc2ccc(S(=O)(=O)NC(C)C)cc2)CC1,9%,16%,-13,-6%,-9%,-13
Cc1cc(C)nc(N2CCCC(C(=O)Nc3ccc4nc(C)c(C)nc4c3)C2)n1 (stereo unspecified),?,-1%,0,-17%,13µM*,-4
C=CC(=O)Nc1ccc(CN2C(=O)N(c3c(Cl)c(OC)cc(OC)c3Cl)Cc3cnc(NCCCCN(CC)CC)nc32)cc1,12µM*,/,5,/,13µM*,-67*
Cc1ccc(-c2csc(-c3nc(-c4ccc(C)cc4)c(C)s3)n2)cc1,/,/,9,/,/,/
CCOc1ccccc1C=NNC(=O)CCCCC(=O)NN=Cc1ccccc1OCC,-7%,/,-7,/,-17%,11
Cc1cc(C)c2nc(SCC(=O)N(C)C)cc(C)c2c1,/,/,4,/,/,/
C=C(C)C(=O)OC1(C(F)(F)F)Oc2cc(C)ccc2NC1=O (stereo unspecified),16µM*,14µM*,-3,?,16µM*,-73*
COc1cc(OC)c(-c2nn3c(-c4ccco4)nnc3s2)cc1OC,?,-33%,0,-8%,15µM*,-18
CCOC(=O)[C@@H]1[C@H]2COc3ccccc3[C@@H]2N2C(=O)N(c3ccccc3)C(=O)[C@@]12C,-10%,13µM*,-17,-24%,-22%,26
Cn1nc(-c2ccccc2F)c2cc(C(=O)Nc3cc(F)ccc3F)sc21,?,/,-3,/,?,/

# From PubChem BioAssay
